Compound activity from PubChem.
Rows were chosen to be rich in hits. Some 1.6% of all compounds tested hit in one or more screens of this group.
KCNQ2 block = KCNQ2 (rat) channel inhibition; 1.1% of 310,000 active; B-score at 10 µM; CHO-K1 KCNQ2, FluxOR thallium flux, 20 min; stronger effect = lower value;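 active = fluorescence ratio B-score at most minus 3 library SDs, with starting brightness B-score within 2 library SDs, cut at about -5.5 in these data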
KCNQ2 enhance = KCNQ2 (rat) channel potentiation. CHO-K1 KCNQ2, FluxOR thallium flux fluorescence; stronger effect = higher value. AID 2239. O88943. B-score at 10 µM. 0.54% of 310,000 active;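 active = fluorescence ratio B-score at least 3 SD of library B-scores, with initial fluorescence B-score within 3 of them, cut at about 5.3 in these data; same plate scores as AID 2156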;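 also: B-score of peak minus minimum over baseline fluorescence ratio after K+ and Tl+ stimulus; positive B-score means potentiation of KCNQ2 with more thallium influx and brighter signal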
KCNQ2 inh conf = confirmation of rat KCNQ2 potassium channel inhibitors; shares compounds with KCNQ2 block; KCNQ2-expressing cells, thallium flux, inhibition; stronger effect = lower value; activity change, negative = inhibition, % at 10 µM; 57% of 1,000 active; AID 493025;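 also: 0% = vehicle wells and values are ratio percent relative to vehicle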
KCNQ1 spec = human KCNQ1 activity in KCNQ2 inhibitor specificity screen; activity change, negative = inhibition, % at 10 µM; AID 493026; 15% of 1,000 active; shares compounds with KCNQ2 block; KCNQ1-expressing cells, FluxOR thallium flux fluorescence; stronger effect = lower value;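 active = activity change at least 3 SD of negative controls below their mean in both duplicate wells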;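 also: CHO cells stably transfected with KCNQ1 and depolarized by potassium stimulus; peak minus minimum fluorescence over baseline after thallium addition; 0% = vehicle negative control and -100% = blank without thallium stimulus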
CHO Tl ctr = activity in parental CHO cells lacking KCNQ2; shares compounds with KCNQ2 block; thallium flux counter-screen; stronger effect = lower value; activity change, % at 10 µM; 14% of 1,000 active; AID 493029;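 also: 0% = vehicle negative controls with stimulus buffer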
KCNQ2 inh confirm = blocks rat KCNQ2 current in automated patch clamp; shares compounds with KCNQ2 block; KCNQ2-expressing cells; calls only at 10 µM; 49% of 550 active
An asterisk follows results filed as active; i = inactive; x = not tested or not shown; + = active, no number. Unless noted, no rule for the calls is given here.

SMILES	KCNQ2 block	KCNQ2 enhance	KCNQ2 inh conf	KCNQ1 spec	CHO Tl ctr	others
CCCC[C@@H]1C[C@H]1[C@@H](NC(=O)c1cccs1)c1ccc(C(F)(F)F)cc1	-8.7*	-8.7	-18%*	i	i	KCNQ2 inh confirm=i
O=C(NCc1cccs1)C1CCC(=O)N(Cc2cccc(C(F)(F)F)c2)C1 (centres undefined)	i	0.67	x	x	x
S=C(Nc1ccccc1Cl)N1CCCCCC1	i	0.14	x	x	x
C=CCn1c(Sc2ncc([N+](=O)[O-])s2)n[nH]c1=O	-9.8*	-9.8	-40%*	i	i	KCNQ2 inh confirm=i
CCCN1CCC(NCC(C)c2ccccc2)CC1 (centres undefined)	i	0.07	x	x	x
O=c1[nH]c(COc2ccccc2)nc2ccccc12	i	x	x	x	x
O=C1NC(=S)N/C1=C/c1ccc2ccccc2c1	i	1.1	x	x	x
O=C(CSc1nnc(-c2ccco2)n1Cc1ccccc1)c1ccccc1	i	x	x	x	x
Cc1ccccc1CSc1nnc(-c2cccs2)n1Cc1ccco1	-9.9*	-9.9	i	i	i
CC(Cn1cncn1)C(=O)N1CCN(S(=O)(=O)c2ccc(Cl)cc2)CC1 (centres undefined)	i	x	x	x	x
CC(C)CC(=O)Nc1ccc(C(=O)CN2C(=O)NC3(CCOc4ccccc43)C2=O)cc1 (centres undefined)	i	1	x	x	x
c1ccc(-c2oc3ncnc(NCCCn4ccnc4)c3c2-c2ccccc2)cc1	i	x	x	x	x
CCOC(=O)C(CSCC(=O)c1ccc(Cl)cc1Cl)NC(=O)OC(C)(C)C (centres undefined)	-7.7*	-7.7	-28%*	i	i	KCNQ2 inh confirm=+
O=C(CSc1ccc(-c2ccc(Br)cc2)nn1)NC1CCCC1	i	x	x	x	x
COc1ccc(N2CCN(C(CNC(=O)C(=O)NCc3ccc4c(c3)OCO4)c3ccco3)CC2)cc1 (centres undefined)	i	0.07	x	x	x
Fc1ccc(-c2cc(C(F)(F)F)n3ncnc3n2)cc1	i	0.34	x	x	x
COc1ccc(C2SCC(=O)N2CC23CC4CC(CC(C4)C2)C3)cc1 (centres undefined)	-6.9*	-6.9	-33%*	i	i	KCNQ2 inh confirm=i
O=C(NCc1ccccc1F)C1CCCN1S(=O)(=O)c1ccc(F)cc1 (centres undefined)	i	x	x	x	x
Cc1cc(C(=O)CSc2ccc(Cl)cc2)cc(C)c1OC(=S)N(C)C	-8.7*	-8.7	i	i	i
Cc1ccc(-n2nnnc2SCC(=O)N2CCCCC2)cc1	i	x	x	x	x
CCCCCCCOC1(c2ccccc2)OC(=O)c2ccccc21 (centres undefined)	-8.5*	-8.5	-22%*	i	i	KCNQ2 inh confirm=i
COC1CCCN(C(=O)c2ccc(OC3CCN(CCc4ccccc4)CC3)cc2)C1 (centres undefined)	i	x	x	x	x
CCOc1cc(CNCc2ccccn2)cc(Cl)c1OCC	i	x	x	x	x
CCOC(=O)c1c(NC(=S)Nc2ccc(C)cc2)sc2c1CCC2	i	0.01	x	x	x
O=C(NCC(c1ccco1)N1CCc2ccccc2C1)C(=O)Nc1ccccc1F (centres undefined)	-7*	-7	-26%*	i	i	KCNQ2 inh confirm=i
SMILES	KCNQ2 block	KCNQ2 enhance	KCNQ2 inh conf	KCNQ1 spec	CHO Tl ctr	others
O=C(Nc1nc2ccc(Cl)cc2s1)C1CC1	i	0.82	x	x	x
O=S(=O)(c1ccc(Cl)c(C(F)(F)F)c1)N1CCN(c2ccccn2)CC1	i	x	x	x	x
O=C(Nc1ccc(Cl)cc1)Nc1ccc(N2CCOCC2)cc1	i	x	x	x	x
N#Cc1nc(COc2ccc(F)cc2)oc1N1CCC(Cc2ccccc2)CC1	-8.9*	-8.9	-42%*	-42%*	-32%*	KCNQ2 inh confirm=i
CCOC(=O)c1c(C)n(CC(O)CN(C)C)c2cc(Br)c(OC)cc12 (centres undefined)	i	0.98	x	x	x
CCCCc1nc2ccc(S(=O)(=O)O)cc2[nH]1	i	x	x	x	x
Cc1c(CCOC(=O)CC23CC4CC(CC(C4)C2)C3)sc[n+]1CC(=O)c1ccc(Br)cc1	-10*	-10	-28%*	i	i	KCNQ2 inh confirm=+
O=C(COc1ccccc1)NC(=S)Nc1cccc2cc(O)ccc12	i	x	x	x	x
O=C1c2oc3ccc(Cl)cc3c(=O)c2C(c2cccc(Br)c2)N1CCO (centres undefined)	-11*	-11	i	i	i
COCCC(=O)Nc1c(-c2ccccc2)c2cc(Br)ccc2[nH]c1=O	i	0.04	x	x	x
COc1ccc(CNCC(O)(c2ccc(Cl)cc2)c2ccc(Cl)cc2)cc1OC	i	x	x	x	x
C/C(=C\C(=O)c1ccc(Br)cc1)NCc1ccc2c(c1)OCO2	-6.9*	-6.9	-17%*	i	i	KCNQ2 inh confirm=i
Cc1nc2ccccc2n1C(=O)N(C)C	i	0.81	x	x	x
Cc1ccccc1SCC(=O)Nc1cc(C(F)(F)F)ccc1N1CCOCC1	-9.5*	-9.5	-30%*	i	i	KCNQ2 inh confirm=i
O=P(c1ccccc1)(c1ccccc1)N(c1ccccc1)c1ccccc1	-6.8*	-6.8	-20%*	i	i	KCNQ2 inh confirm=+
Nc1c(C(=O)c2ccc(Br)cc2)oc2ccccc12	i	1.5	x	x	x
COc1cc(C(=S)N2CCCCC2)ccc1OCC(=O)N1CCCC1	i	0.68	x	x	x
CCn1c(=O)c(C(=O)NCc2ccccc2Cl)c(O)c2ccccc21	-8.4*	-8.4	-36%*	-37%*	-23%*	KCNQ2 inh confirm=i
O=C(COc1ccccc1-c1ccccc1)N/N=C/c1cccc2ccccc12	-7.8*	-7.8	i	i	i
COC(=O)c1ccc(COc2ccc(/C=N/Nc3nc(C)cc(=O)[nH]3)cc2)cc1	i	0.38	x	x	x
COC(=O)c1ccc(COC(=O)CCc2nc(-c3ccccc3)c(-c3ccccc3)o2)cc1	i	x	x	x	x
O=C(CSc1nnc(Cc2cccs2)n1Cc1ccco1)Nc1ccc(Cl)cc1Cl	-6.9*	-6.9	i	i	i
Cc1ccccc1NC(=S)NC1(C)CCS(=O)(=O)C1 (centres undefined)	i	x	x	x	x
C#CNC(=O)C1(CC=C)CCNCC1	i	0.07	x	x	x
COCCCN(C(=O)c1cc2c(s1)CCCCC2)c1c(N)n(Cc2ccccc2)c(=O)[nH]c1=O	i	x	x	x	x
SMILES	KCNQ2 block	KCNQ2 enhance	KCNQ2 inh conf	KCNQ1 spec	CHO Tl ctr	others
COc1cccc(Oc2ccc(C(F)(F)F)cc2NC(=O)C2=COCCO2)c1	-7.5*	-7.5	i	i	i
Cc1cccc2c1Sc1ccc(Cl)cc1CC2N1CCNCC1 (centres undefined)	-8.4*	-8.4	-42%*	-34%*	-28%*	KCNQ2 inh confirm=+
NCCOc1ccc(C23CC4CC(CC(C4)C2)C3)cc1	i	x	x	x	x
N#C/C(=C\c1ccccc1[N+](=O)[O-])C(=O)NC1CCCCC1	-6.9*	-6.9	-34%*	i	i	KCNQ2 inh confirm=+
C/C(=N/Nc1ccccc1[N+](=O)[O-])c1ccc(C)c([N+](=O)[O-])c1	i	0.55	x	x	x
Cc1c(C(=O)N(Cc2nccn2C)C(C)C)oc2c(F)cccc12	i	0.43	x	x	x
COc1ccc(Cc2nnc(Nc3c(C)cccc3C)o2)cc1OC	i	x	x	x	x
CCc1ccc(NC(=S)NC(=O)CC(C)C)cc1	i	x	x	x	x
